Data on 47 compounds can be found in the supplement of paper PMC4723716.

± gives the uncertainty stated by the source. Whole data set: some 9,900 compounds, median “viability index relative to DMSO control” near 1, cut for the lowest 2% near 0.85. What follows is part of a selection rich in the lowest values, with near analogues and random picks from the rest.

The test system of the assay is Plasmodium falciparum NF54 stage V gametocytes. Kind of assay: viability index relative to DMSO control (fraction); higher = less gametocyte killing. As to conditions: 2.5 µM, incubation time: 72 h. The gist of the method: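 P. falciparum NF54 stage V gametocytes (serum-free medium, 0.75% gametocytemia, 1.25% hematocrit) were exposed to compound at 2.5 µM for 72 hr at 37°C under low oxygen, then stained with MitoTracker Red CMXRos and saponin for one to two hours. Red particles of 20–70 µm2 in one field per well were counted, and the viability index is that count scaled to the plate mean of solvent-only wells.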

Setting [1] is: library set: Broad Institute DOS.
Setting [2] is: library set: Broad Institute Blood Stage.

In turn, `Cc1cccc(S(=O)(=O)N2CC[C@H]3[C@H](CO)Nc4ccc(-c5ccccc5F)cc4[C@H]32)c1` registered a viability index under setting [1] of 1.08 ± 0.023. As for `O=C(CN1CCOCC1)N[C@H]1CC[C@H](CCn2cc(C3CC3)nn2)O[C@@H]1CO`, the viability index under setting [1] is 1.16 ± 0.021.

`O=C(Nc1ccc(F)cc1)N1CC(=O)N2[C@H](C1)[C@H](c1ccc(C#Cc3cccnc3)cc1)[C@@H]2CO` had a viability index under setting [1] of 1.08 ± 0.07. Still for that read-out and setting: to `N#C[C@@H]1[C@@H](c2ccc(-c3cccc(F)c3)cc2)[C@H](CO)N1C(=O)NC1CCCC1` belongs 0.935 ± 0.064. Take `O=C(C1CCC1)N1C[C@@H]2N[C@H](C1)[C@@H]2c1ccc(/C=C/c2ccccc2)cc1`: the viability index under setting [1] was 0.799 ± 0.019.

Consider `O=C(Nc1cc(F)ccc1F)N1CCCCN2[C@@H](CO)[C@@H](c3ccc(C4=CCCCC4)cc3)[C@@H]2C1`, for which the viability index under setting [1] came out at 0.818 ± 0.063. On the same count and under the same terms, to `CN1CCN(C(=O)C[C@H]2CC[C@@H]3[C@H](COC[C@@H](O)CN3C(=O)Nc3ccc4c(c3)OCO4)O2)CC1` belongs 1.05 ± 0.017; to `COc1ccc2c3c([nH]c2c1)[C@@H](CO)N(C[C@]31CCN(CC1)S(C)(=O)=O)C(=O)NC1CCCC1`, 1.01 ± 0.02.

Take `COc1ccc(S(=O)(=O)N(C)C[C@@H]2Oc3ccc(NC(=O)Nc4ccc(C(F)(F)F)cc4)cc3C(=O)N([C@H](C)CO)C[C@H]2C)cc1`: under setting [1], the viability index was 0.957 ± 0.08.

In the case of `C[C@@H]1CN([C@H](C)CO)C(=O)c2ccccc2-c2ccccc2CO[C@@H]1CN(C)C(=O)Nc1cccc(Cl)c1Cl`, the viability index under setting [1] turned out to be 0.894 ± 0.05. `CCCC#Cc1cnc2c(c1)C(=O)N([C@H](C)CO)C[C@H](C)[C@H](CN(C)C(=O)Nc1cc(F)ccc1F)O2`: the viability index under setting [1] was 1.02 ± 0.081. Turning to `CC(C)CC#Cc1ccc([C@@H]2[C@@H](CO)N3CCCCN(C(=O)Nc4ccccc4)C[C@@H]23)cc1`, the viability index under setting [1] is 1 ± 0.15. The same measure, in the same setting: to `COCC(=O)N1CC[C@@]2(CC1)CN([C@@H](CO)c1c2c2ccc(OC)cc2n1C)C(=O)c1ccccn1` belongs 1.02 ± 0.1; to `Cc1nn(C)cc1NC(=O)C[C@@H]1CC[C@@H]2[C@H](COc3ccc(NC(=O)c4cccc(F)c4)cc3C(=O)N2C)O1`, 1.15 ± 0.11; to `CS(=O)(=O)N1C[C@@H]2N[C@H](C1)[C@@H]2c1ccc(-c2ccccc2)cc1`, 0.706 ± 0.03. The compound `CCCC(=O)N1C[C@]2(CN(Cc3nccs3)C2)c2c([nH]c3cc(OC)ccc23)[C@@H]1CO` returned a viability index under setting [1] of 1 ± 0.024.

The compound `COc1ccc2c3c([nH]c2c1)[C@@H](CO)N(C[C@]31CCN(CC1)C(=O)Nc1ccccc1)S(C)(=O)=O` yielded a viability index under setting [1] of 0.99 ± 0.15. Same read-out and setting: as for `CCC(=O)NC[C@H]1[C@@H](c2ccc(-c3ccc(C#N)cc3)cc2)[C@@H](CO)N1CCC(F)(F)F`, the figure is 1.01 ± 0.028; as for `CN(C)C(=O)c1cccc(-c2ccc3c(c2)[C@H]2[C@H](CCN2C(=O)Cc2ccccc2)[C@@H](CO)N3)c1`, 0.899 ± 0.042; as for `N#Cc1cccc(-c2ccc3c(c2)[C@@H]2[C@@H](CCN2S(=O)(=O)c2ccc(F)cc2)[C@@H](CO)N3)c1`, 0.855 ± 0.011.

In turn, `C/C=C/c1ccc([C@H]2[C@H]3CNC[C@@H]2N3C(=O)Nc2ccc3c(c2)OCO3)cc1` had a viability index under setting [1] of 1.05 ± 0.093.

`CN1C(=O)c2cc(NC(=O)c3ccc4c(c3)OCO4)ccc2OC[C@H]2O[C@@H](CC(=O)O)CC[C@@H]21` had a viability index under setting [1] of 1.11 ± 0.071. Same read-out and setting: as for `COC(=O)C[C@@H]1CC[C@@H]2[C@@H](COc3ccc(NC(=O)c4ccc(C(F)(F)F)cc4)cc3C(=O)N2C)O1`, the figure is 1.13 ± 0.065. Compound `COc1ccccc1NC(=O)Nc1ccc2c(c1)OC[C@@H](C)N(Cc1ccccc1Cl)C[C@@H](C)[C@H](OC)CN(C)C2=O` displayed a viability index under setting [2] of 0.821 ± 0.053. In the case of `CN(C)C(=O)c1cccc(-c2ccc([C@@H]3[C@H]4CN(C(=O)C5CCC5)CC(=O)N4[C@H]3CO)cc2)c1`, the viability index under setting [1] was 0.9976 ± 0.0084. Compound `COc1ccccc1-c1cccc(-c2nc(C(=O)N3CCN(C)CC3)cc3c2[C@H](CCO)N([S@@](=O)C(C)(C)C)C3)c1` displayed a viability index under setting [1] of 1.03 ± 0.032.

Under setting [1], `COc1ccc(S(=O)(=O)N(C)C[C@H]2OCCCC[C@H](C)Oc3ccc(NC(=O)Cc4ccccc4)cc3C(=O)N([C@H](C)CO)C[C@H]2C)cc1` displayed a viability index of 0.9061 ± 0.001. The compound `CC(C)(C)S(=O)N1Cc2cc(C(=O)O)nc(-c3cccc(-c4cc5ccccc5o4)c3)c2[C@@H]1CCO` (stereo partly specified) gave a viability index under setting [1] of 1.03 ± 0.023. On the same count and under the same terms, to `COc1ccc2c3c([C@H](CO)N(CC4CC4)C[C@]33CCN(CC3)C(=O)NC3CCCC3)n(C)c2c1` belongs 0.955 ± 0.05. Same read-out and setting: to `COc1cccc(S(=O)(=O)N2CC[C@H]3[C@H](CO)Nc4ccc(C#Cc5cccnc5)cc4[C@H]32)c1` belongs 1.11 ± 0.082; to `CN1C(=O)c2cc(NC(=O)c3ccc(F)c(F)c3)ccc2OC[C@H]2O[C@@H](CC(=O)N3CCCCC3)CC[C@H]21`, 1.1 ± 0.0047; to `COc1ccc(C(=O)Nc2ccc3c(c2)C(=O)N(C)[C@H]2CC[C@H](CC(=O)NCC4CC4)O[C@H]2CO3)cc1`, 0.823 ± 0.15. Same read-out and setting: as for `O=C(C[C@@H]1CC[C@H]2NC[C@H](O)COC[C@@H]2O1)Nc1nccs1`, the figure is 1.04 ± 0.068. Under setting [2], `COc1ccccc1S(=O)(=O)N(C)C[C@@H]1Oc2cc(/C=C/c3ccccc3)ccc2S(=O)(=O)N([C@H](C)CO)C[C@H]1C` yielded a viability index of 0.808 ± 0.032. The compound `Cc1ccc(S(=O)(=O)N(C)C[C@H]2Oc3cc(C#CC4CCCC4)ccc3S(=O)(=O)N([C@H](C)CO)C[C@@H]2C)cc1` returned a viability index under setting [1] of 0.676 ± 0.26. The same measure, in the same setting: to `CN(C)CC(=O)N1[C@H](C#N)[C@H](c2ccc(C#CC3CCCCC3)cc2)[C@@H]1CO` belongs 0.981 ± 0.11; to `CNC(=O)C[C@@H]1CC[C@@H]2[C@H](COC[C@@H](O)CN2Cc2ccccc2F)O1`, 1.08 ± 0.086.

For the compound `Cc1noc(C)c1S(=O)(=O)N(C)C[C@@H]1OCCCC[C@H](C)Oc2ccc(NC(=O)CCC(F)(F)F)cc2C(=O)N([C@@H](C)CO)C[C@H]1C`, under setting [1], the viability index worked out at 1.03 ± 0.09. Still for that read-out and setting: to `Cc1cccc(S(=O)(=O)N2CC[C@@H]3[C@H]2c2cc(-c4ccccc4F)ccc2N[C@@H]3CO)c1` belongs 0.926 ± 0.08.

The compound `CCCC(=O)N1C[C@@]2(C1)CN([C@@H](CO)c1[nH]c3cc(OC)ccc3c21)S(=O)(=O)c1ccc(C)cc1` returned a viability index under setting [1] of 0.9841 ± 0.0028.

With `O=C(C[C@H]1CC[C@@H](NC(=O)C2CC2)[C@H](CO)O1)Nc1ccccc1`, under setting [1], the viability index was determined as 0.839 ± 0.19. Compound `Cc1ccccc1S(=O)(=O)N1C[C@@H]2N[C@H](C1)[C@@H]2c1ccc(-c2cccc(C#N)c2)cc1` came in with a viability index under setting [1] of 0.903 ± 0.018.

As for `OC[C@H]1CC[C@@H]2O[C@H](CCc3ccc(C#CCc4ccccc4)cc3)[C@H](n3cc(-c4ccccc4)nn3)C[C@@H]2O1`, the viability index under setting [2] is 0.781 ± 0.043.

As for `O=C(C[C@H]1CC[C@H](NC(=O)C2CC2)[C@@H](CO)O1)Nc1ccccc1`, the viability index under setting [1] came out at 0.981 ± 0.031. On the same count and under the same terms, as for `CCc1cnc(N2[C@H](C#N)[C@@H](c3ccc(-c4cccc(F)c4)cc3)[C@@H]2CO)s1`, the figure is 1.12 ± 0.11. On the same count and under the same terms, as for `COc1ccc2c3c([C@@H](CO)N(C[C@]33CCN(CC3)C(=O)Nc3cccc(F)c3)C(=O)CN3CCOCC3)n(C)c2c1`, the figure is 0.993 ± 0.12; as for `O=C(Nc1ccccc1F)N1CCCCN2[C@H](CO)[C@H](c3ccc(/C=C/c4ccccc4)cc3)[C@H]2C1`, 0.492 ± 0.14.
